This is an account of results in article PMC7862700, “An all-to-all approach to the identification of sequence-specific readers for epigenetic DNA modifications on cytosine”.

What all share (experiment): DAPPL (digital affinity profiling via proximity ligation, sequencing); 10 mM Tris-HCl pH 7.5, 50 mM NaCl, 1 mM DTT, 4% glycerol, room temperature, 30 min; GST-TFs on glutathione beads, 16-mer random dsDNA library, 0.1% formaldehyde crosslink after washing; high values mean tight binding
Common to all, as to conditions: protein: recombinant; tags: N-terminal GST; dsDNA, one strand shown

Assay [1] has as its target T1, FLI1 (Homo sapiens, UniProt Q01543 1-452).
T1 sequence: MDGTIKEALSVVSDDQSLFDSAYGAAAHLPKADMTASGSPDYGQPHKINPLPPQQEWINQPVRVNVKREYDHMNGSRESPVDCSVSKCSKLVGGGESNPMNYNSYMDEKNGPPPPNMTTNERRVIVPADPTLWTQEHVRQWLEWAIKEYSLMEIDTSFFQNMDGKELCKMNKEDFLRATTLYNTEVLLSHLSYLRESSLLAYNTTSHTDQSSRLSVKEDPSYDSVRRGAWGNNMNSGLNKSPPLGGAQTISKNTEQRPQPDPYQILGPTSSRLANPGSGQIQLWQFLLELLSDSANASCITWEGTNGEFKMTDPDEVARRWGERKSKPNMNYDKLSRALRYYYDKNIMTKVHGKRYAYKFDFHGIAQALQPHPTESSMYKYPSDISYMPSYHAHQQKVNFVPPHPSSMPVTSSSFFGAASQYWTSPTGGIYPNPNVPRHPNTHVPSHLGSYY
The gist of the method:
(§1)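 Binding signal is each hexamer's read frequency for a factor divided by its frequency in the tag-only sample. The factors were GST-fused human transcription factors from yeast, captured on glutathione beads, DNA-barcoded and pooled with that sample. Pools were incubated with 200 nmole of a random double-stranded 16-mer DNA library in Tris/NaCl/DTT/glycerol buffer at room temperature for 30 min, then washed, crosslinked with 0.1% formaldehyde, proximity-ligated with BsaI/T4 ligase (1 h, 37 °C), PCR-amplified and sequenced on an Illumina NextSeq500.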

Assay [2] has as its target T2, ELK1 (Homo sapiens, UniProt P19419 1-428).
T2 sequence: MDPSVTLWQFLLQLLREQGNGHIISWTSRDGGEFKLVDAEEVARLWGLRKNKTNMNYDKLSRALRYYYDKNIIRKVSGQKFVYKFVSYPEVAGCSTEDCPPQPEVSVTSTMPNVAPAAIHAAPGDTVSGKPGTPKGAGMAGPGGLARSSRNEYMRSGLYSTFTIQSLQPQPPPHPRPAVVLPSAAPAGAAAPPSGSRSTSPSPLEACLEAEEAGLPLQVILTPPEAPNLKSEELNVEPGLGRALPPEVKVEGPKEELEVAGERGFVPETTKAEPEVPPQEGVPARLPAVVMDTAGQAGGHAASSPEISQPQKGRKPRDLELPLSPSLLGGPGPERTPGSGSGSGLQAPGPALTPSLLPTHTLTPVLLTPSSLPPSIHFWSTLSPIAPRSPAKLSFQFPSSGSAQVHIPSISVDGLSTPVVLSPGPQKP
An outline of the steps: as §1

Assay [3] has as its target T3, GABPA (Homo sapiens, UniProt Q06546 1-454).
T3 sequence: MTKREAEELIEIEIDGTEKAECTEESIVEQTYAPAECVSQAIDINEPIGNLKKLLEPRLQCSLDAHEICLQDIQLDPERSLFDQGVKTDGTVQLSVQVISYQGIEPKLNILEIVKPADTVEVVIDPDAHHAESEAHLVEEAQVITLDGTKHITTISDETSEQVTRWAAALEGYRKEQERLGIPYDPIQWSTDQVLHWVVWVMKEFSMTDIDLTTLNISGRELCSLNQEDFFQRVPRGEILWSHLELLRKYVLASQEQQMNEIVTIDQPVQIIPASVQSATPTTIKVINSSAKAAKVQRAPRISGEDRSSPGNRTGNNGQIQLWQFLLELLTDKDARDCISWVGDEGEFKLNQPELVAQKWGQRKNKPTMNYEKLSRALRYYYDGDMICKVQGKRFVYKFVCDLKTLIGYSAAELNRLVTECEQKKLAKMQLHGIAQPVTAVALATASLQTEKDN
An outline of the steps:
as §1

For assay [4], the target named is T4, ERG (Homo sapiens, UniProt P11308 1-479).
T4 sequence: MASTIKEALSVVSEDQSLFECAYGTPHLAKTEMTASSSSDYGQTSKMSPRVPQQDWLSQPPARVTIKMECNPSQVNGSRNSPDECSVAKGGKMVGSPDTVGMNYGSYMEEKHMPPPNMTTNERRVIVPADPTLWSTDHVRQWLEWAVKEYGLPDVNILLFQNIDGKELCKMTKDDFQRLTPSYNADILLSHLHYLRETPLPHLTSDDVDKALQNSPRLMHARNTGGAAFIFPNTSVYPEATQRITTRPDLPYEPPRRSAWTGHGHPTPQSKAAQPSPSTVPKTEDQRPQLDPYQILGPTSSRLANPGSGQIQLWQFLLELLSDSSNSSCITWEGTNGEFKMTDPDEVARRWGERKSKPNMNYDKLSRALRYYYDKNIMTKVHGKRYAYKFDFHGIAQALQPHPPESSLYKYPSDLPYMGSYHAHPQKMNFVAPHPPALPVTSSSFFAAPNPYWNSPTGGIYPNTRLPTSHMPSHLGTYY
An outline of the steps:
as §1

The target of assay [5] is ELF1 (Homo sapiens, UniProt P32519 1-619). The gist of the method:
as §1

Assay [6] concerns the target T5, EHF (Homo sapiens, UniProt Q9NZC4 1-300).
T5 sequence: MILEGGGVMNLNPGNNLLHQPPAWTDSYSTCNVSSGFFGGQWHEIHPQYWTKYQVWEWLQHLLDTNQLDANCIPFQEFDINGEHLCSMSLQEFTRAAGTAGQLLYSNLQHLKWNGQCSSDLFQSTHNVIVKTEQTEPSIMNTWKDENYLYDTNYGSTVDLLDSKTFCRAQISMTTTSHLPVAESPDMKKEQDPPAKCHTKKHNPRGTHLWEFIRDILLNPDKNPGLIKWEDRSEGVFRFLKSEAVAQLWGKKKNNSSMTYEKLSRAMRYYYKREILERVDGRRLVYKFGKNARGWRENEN
The gist of the method:
as §1

In assay [7] the target is SPI1 (Homo sapiens, UniProt P17947 1-270). An outline of the steps: as §1
Assay [8] has as its target SPIB (Homo sapiens, UniProt Q01892 1-262). An outline of the steps:
as §1

Assay [9] addresses T6, ELK3 (Homo sapiens, UniProt P41970 1-407).
T6 sequence: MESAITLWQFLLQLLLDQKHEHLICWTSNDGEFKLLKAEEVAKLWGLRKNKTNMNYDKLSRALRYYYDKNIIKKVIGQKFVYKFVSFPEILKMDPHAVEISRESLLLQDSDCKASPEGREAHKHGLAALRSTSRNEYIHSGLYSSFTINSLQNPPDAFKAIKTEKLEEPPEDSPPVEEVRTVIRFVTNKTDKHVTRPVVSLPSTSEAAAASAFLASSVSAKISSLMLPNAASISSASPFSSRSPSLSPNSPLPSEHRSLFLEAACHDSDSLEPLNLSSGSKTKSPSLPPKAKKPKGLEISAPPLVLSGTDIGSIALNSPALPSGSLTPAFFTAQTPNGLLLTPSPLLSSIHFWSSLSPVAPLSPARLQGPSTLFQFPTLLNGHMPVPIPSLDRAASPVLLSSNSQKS
The gist of the method: as §1

Assay [10] concerns the target T7, FEV (Homo sapiens, UniProt Q99581 1-238).
T7 sequence: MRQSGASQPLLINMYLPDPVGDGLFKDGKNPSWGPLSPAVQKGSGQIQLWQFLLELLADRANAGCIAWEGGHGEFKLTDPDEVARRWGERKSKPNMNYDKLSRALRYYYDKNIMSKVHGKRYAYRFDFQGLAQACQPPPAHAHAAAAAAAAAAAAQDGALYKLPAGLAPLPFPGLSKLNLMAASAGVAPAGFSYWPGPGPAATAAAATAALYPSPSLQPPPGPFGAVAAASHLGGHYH
The gist of the method:
as §1

For assay [11], the target named is ETV5 (Homo sapiens, UniProt P41161 1-510). The gist of the method:
as §1

Assay [12] addresses T8, SPIC (Homo sapiens, UniProt Q8N5J4 1-248).
T8 sequence: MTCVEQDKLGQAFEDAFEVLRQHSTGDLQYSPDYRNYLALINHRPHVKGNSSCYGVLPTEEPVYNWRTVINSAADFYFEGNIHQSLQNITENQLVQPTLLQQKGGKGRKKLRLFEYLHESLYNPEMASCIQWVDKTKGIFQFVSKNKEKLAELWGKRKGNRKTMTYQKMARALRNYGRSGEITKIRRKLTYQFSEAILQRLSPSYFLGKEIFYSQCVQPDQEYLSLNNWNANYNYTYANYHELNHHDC
An outline of the steps:
as §1

For assay [13], the target named is ELF4 (Homo sapiens, UniProt Q99607 1-663). The gist of the method:
as §1

The target in assay [14] is T9, ELK4 (Homo sapiens, UniProt P28324-2 1-405).
T9 sequence: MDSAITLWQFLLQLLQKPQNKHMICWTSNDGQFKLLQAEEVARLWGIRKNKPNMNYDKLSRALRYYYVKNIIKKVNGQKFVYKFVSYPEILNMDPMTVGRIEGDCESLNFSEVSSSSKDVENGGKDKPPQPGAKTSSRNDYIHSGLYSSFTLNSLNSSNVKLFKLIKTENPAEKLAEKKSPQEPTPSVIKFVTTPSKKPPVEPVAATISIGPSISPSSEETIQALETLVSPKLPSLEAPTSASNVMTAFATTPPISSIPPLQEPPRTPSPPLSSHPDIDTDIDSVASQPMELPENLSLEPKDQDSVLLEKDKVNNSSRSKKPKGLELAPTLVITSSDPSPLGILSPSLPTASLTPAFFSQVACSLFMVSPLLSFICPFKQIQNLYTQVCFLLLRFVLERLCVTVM
The gist of the method: as §1

For assay [15], the target named is T10, ETV2 (Homo sapiens, UniProt O00321 1-342).
T10 sequence: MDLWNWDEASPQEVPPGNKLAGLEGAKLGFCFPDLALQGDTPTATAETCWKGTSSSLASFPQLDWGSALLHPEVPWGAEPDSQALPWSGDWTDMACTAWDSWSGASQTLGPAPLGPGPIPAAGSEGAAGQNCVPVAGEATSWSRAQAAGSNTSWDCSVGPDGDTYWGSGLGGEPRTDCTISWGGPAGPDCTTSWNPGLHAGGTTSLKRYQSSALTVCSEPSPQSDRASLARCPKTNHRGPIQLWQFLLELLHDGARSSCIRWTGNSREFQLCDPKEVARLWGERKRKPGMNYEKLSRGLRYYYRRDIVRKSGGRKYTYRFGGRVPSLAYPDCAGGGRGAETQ
An outline of the steps:
as §1

Assay [16] concerns the target T11, ELF3 (Homo sapiens, UniProt P78545 1-371).
T11 sequence: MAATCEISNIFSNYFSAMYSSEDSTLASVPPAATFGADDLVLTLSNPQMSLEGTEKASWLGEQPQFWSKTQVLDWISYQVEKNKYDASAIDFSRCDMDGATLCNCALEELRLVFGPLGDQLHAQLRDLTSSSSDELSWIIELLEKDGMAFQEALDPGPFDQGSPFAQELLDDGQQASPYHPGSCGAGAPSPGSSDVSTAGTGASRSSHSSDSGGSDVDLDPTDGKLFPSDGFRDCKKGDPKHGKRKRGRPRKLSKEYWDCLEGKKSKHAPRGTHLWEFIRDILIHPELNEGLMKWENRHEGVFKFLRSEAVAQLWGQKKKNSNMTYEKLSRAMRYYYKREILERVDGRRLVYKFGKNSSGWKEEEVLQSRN
An outline of the steps:
as §1

The target of assay [17] is CRX (Homo sapiens, UniProt O43186 1-299). An outline of the steps:
as §1

In assay [18] the target is ETV1 (Homo sapiens, UniProt P50549 1-477). The gist of the method:
as §1

Chain of ELF1 (P32519 whole entry): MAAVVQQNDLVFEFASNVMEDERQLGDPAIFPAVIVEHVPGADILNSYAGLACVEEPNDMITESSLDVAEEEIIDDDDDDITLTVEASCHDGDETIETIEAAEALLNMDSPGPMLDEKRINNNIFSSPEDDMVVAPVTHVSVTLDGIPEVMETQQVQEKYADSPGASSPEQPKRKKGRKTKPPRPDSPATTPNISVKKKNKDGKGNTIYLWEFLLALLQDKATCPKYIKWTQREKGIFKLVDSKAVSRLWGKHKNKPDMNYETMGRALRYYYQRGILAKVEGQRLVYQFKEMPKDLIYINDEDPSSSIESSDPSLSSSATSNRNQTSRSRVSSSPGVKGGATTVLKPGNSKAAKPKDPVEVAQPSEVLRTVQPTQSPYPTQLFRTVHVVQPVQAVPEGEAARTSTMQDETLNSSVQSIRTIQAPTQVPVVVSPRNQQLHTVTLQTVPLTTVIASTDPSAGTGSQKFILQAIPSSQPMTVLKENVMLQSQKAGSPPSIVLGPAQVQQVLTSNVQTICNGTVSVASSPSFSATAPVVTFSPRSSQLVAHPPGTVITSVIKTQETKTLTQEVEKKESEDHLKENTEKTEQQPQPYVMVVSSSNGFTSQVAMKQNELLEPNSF
Chain of ETV5 (P41161 whole entry): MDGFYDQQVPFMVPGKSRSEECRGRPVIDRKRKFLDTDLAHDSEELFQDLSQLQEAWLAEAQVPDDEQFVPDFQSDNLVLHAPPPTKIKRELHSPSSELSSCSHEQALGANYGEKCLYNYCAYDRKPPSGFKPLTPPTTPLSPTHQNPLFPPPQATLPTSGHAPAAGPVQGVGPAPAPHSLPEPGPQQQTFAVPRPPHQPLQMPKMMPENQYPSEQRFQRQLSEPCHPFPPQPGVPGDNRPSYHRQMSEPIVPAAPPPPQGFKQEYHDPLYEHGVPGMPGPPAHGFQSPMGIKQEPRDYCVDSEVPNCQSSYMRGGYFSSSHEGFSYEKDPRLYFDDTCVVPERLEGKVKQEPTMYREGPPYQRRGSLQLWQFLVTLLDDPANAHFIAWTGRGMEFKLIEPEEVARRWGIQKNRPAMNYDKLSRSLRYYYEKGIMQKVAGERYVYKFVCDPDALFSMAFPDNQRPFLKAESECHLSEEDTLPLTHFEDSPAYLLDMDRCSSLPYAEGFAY
Chain of ELF4 (Q99607 whole entry): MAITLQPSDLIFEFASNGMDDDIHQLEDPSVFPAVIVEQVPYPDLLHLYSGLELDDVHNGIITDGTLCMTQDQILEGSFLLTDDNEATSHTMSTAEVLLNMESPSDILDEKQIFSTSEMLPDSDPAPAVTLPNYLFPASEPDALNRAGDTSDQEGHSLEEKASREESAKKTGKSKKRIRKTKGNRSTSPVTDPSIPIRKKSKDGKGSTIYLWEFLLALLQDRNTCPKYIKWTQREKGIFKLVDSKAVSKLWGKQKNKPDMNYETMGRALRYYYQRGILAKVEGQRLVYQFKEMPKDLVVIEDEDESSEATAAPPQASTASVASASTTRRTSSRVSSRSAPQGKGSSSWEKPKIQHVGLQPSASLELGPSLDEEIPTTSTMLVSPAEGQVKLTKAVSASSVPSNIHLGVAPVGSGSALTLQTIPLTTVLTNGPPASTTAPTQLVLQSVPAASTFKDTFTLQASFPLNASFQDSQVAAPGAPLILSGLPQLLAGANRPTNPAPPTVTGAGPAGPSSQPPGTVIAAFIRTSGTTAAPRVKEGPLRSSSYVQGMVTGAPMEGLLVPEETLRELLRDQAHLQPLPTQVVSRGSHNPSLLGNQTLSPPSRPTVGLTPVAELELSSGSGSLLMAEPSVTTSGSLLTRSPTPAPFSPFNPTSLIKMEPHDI
Chain of CRX (O43186 whole entry): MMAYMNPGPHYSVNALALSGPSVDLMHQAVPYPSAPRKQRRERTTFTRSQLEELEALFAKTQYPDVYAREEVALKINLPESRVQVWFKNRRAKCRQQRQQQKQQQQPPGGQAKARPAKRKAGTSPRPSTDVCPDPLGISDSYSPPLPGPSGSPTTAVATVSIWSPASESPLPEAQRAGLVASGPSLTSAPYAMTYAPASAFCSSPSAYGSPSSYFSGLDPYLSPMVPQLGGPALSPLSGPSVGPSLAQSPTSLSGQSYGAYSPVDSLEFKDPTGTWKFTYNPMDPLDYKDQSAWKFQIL
Chain of ETV1 (P50549 whole entry): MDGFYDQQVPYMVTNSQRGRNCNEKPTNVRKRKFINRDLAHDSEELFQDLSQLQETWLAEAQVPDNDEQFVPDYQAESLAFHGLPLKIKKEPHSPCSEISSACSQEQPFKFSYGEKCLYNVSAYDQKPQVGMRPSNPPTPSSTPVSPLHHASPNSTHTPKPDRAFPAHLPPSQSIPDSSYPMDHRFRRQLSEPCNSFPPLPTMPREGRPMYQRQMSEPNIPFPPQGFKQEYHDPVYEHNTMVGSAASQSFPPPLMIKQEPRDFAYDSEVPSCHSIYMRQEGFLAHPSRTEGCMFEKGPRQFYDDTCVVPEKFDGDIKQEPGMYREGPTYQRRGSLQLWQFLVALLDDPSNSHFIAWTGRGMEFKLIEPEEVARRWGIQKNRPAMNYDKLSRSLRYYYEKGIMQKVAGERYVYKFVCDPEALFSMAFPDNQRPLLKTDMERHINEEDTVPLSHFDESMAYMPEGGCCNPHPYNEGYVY
Chain of SPIB (Q01892 whole entry): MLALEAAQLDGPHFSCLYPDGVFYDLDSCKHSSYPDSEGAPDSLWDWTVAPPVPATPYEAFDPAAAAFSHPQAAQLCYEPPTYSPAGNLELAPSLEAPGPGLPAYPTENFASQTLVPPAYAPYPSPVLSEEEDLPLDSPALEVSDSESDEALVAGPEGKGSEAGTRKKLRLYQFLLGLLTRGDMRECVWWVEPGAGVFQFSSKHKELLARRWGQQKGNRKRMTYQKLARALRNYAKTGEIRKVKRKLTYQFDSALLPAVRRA

GGTCTA: the binding signal in assay [1] was 1.12 fold enrichment (6-mer frequency, TF over GST control); in assay [2], 1.05 fold enrichment (6-mer frequency, TF over GST control); in assay [3] it was 1.06 fold enrichment (6-mer frequency, TF over GST control); in [4], 1.08 fold enrichment (6-mer frequency, TF over GST control); in [5], 1.05 fold enrichment (6-mer frequency, TF over GST control); in assay [6], 1.23 fold enrichment (6-mer frequency, TF over GST control). The binding signal in [7] was 1.02 fold enrichment (6-mer frequency, TF over GST control); in assay [8], 1.05 fold enrichment (6-mer frequency, TF over GST control); in assay [9] it was 1.24 fold enrichment (6-mer frequency, TF over GST control); in [10] it was 1.06 fold enrichment (6-mer frequency, TF over GST control); in assay [11] it was 1.11 fold enrichment (6-mer frequency, TF over GST control); in [12], 1.09 fold enrichment (6-mer frequency, TF over GST control). Besides, the binding signal in assay [13] was 1.11 fold enrichment (6-mer frequency, TF over GST control); in assay [14] it was 1.04 fold enrichment (6-mer frequency, TF over GST control); in [15] it was 1.06 fold enrichment (6-mer frequency, TF over GST control); in assay [16], 1.01 fold enrichment (6-mer frequency, TF over GST control); in assay [17], 1.01 fold enrichment (6-mer frequency, TF over GST control); in [18], 1.05 fold enrichment (6-mer frequency, TF over GST control).
